Values joined by “and” are separate entries in the source; they are usually repeats but may differ in a detail not shown here. Equal values may be shown once. Results filed as inconclusive are left out. Active and inactive are the calls of the source. The call rests on the fitted dose curve; in most records, active means well fitted curve in the direction sought with a large enough effect; inconclusive means small, poorly fitted or top-dose-only effect, or another doubt; inactive means no such curve, though single readings can be large; an effect the other way counts as inactive or inconclusive.
Legend:
W2 = test: qHTS profiling for inhibitors of Plasmodium falciparum proliferation (AID 504749); further: nearly all actives have a fitted effect of over 60% in size; further: potency means the concentration at half of the fitted maximal effect; conditions: P. falciparum in erythrocytes, SYBR Green DNA, 72 h; series mostly up to 28.7 µM
Outline: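 Infected RBCs, 0.3% parasitemia/2.5% Hct final; cpd 72 h, 37 C, 5% CO2; lysis buffer with saponin/triton/SYBR Green I, o/n RT dark; FI 485/535; norm. to artemisinin (0.29 uM) and DMSO.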

CRL-7250 = normal cell line; test: Cytotoxic Profiling of Annotated Libraries Using Quantitative High-Throughput Screening (AID 1296008); conditions: Five cell lines viability, CellTiter-Glo ATP luminescence, 48-72 h; max response: stronger effect = lower value; further: nearly all actives have a fitted effect of over 60% in size; further: potency means the concentration at half of the fitted maximal effect; on max response: on the % scale 0 is the no-effect control and ±100 the full control effect
Outline: (§1)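 Cytotoxicity was measured as CellTiter-Glo ATP luminescence, read after 10 min at room temperature. Compound treatment of the cells lasted 48 or 72 hr at 37 degrees Celsius in a qHTS format.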

HEK293 = test: as above; conditions: Five cell lines viability, CellTiter-Glo ATP luminescence, 48-72 h; max response: stronger effect = lower value
Outline: as §1

HaCat [1] = test: as above; conditions: Five cell lines viability, CellTiter-Glo ATP luminescence, 48-72 h; max response: stronger effect = lower value
Outline: as §1

KB-3-1 = test: as above; conditions: Five cell lines viability, CellTiter-Glo ATP luminescence, 48-72 h; max response: stronger effect = lower value
Outline: as §1

NIH3T3 [2] = test: as above; conditions: Five cell lines viability, CellTiter-Glo ATP luminescence, 48-72 h; max response: stronger effect = lower value
Outline: as §1

MCC-13 = test: qHTS assay to identify novel small-molecules to repurpose for Merkel cell carcinoma treatment (AID 1296009); conditions: MCC and control cell lines, CellTiter-Glo viability, 72 h; series mostly up to 46 µM; further: nearly all actives have a fitted effect of over 60% in size; further: potency means the concentration at half of the fitted maximal effect
Outline: (§2)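 72 hr, 37 degree celsius; NPC 8-pt / MIPE 11-pt dose response; compound pinned in DMSO; CellTiter-Glo, 10 min RT, luminescence; normalized to no-cell and DMSO controls.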

MCC-26 = test: as above; conditions: MCC and control cell lines, CellTiter-Glo viability, 72 h; series mostly up to 46 µM
Outline: as §2

MKL-1 = test: as above; conditions: MCC and control cell lines, CellTiter-Glo viability, 72 h; series mostly up to 46 µM
Outline: as §2

MKL-2 = test: as above; conditions: MCC and control cell lines, CellTiter-Glo viability, 72 h; series mostly up to 46 µM
Outline: as §2

UISO = test: as above; conditions: MCC and control cell lines, CellTiter-Glo viability, 72 h; series mostly up to 46 µM
Outline: as §2

WaGa = test: as above; conditions: MCC and control cell lines, CellTiter-Glo viability, 72 h; series mostly up to 46 µM
Outline: as §2

C33A = test: Primary qHTS to identify gynecologic anti-cancer compounds using libraries of approved drugs and bioactive compounds (AID 1345084); conditions: Gynecologic cancer cell panel viability, ATPlite luminescence, 48 h; series mostly up to 57.5 µM; further: on the % scale 0 is the no-effect control and ±100 the full control effect; nearly all actives have a fitted effect of over 55% in size
Outline: (§3)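 Cells, 1,000 per well, were allowed to settle for 16 h at 37 C before compound addition. Five concentrations were tested for 48 h, and viability was read by ATPlite luminescence after 15 min at room temperature.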

CAOV3 = test: as above; conditions: Gynecologic cancer cell panel viability, ATPlite luminescence, 48 h; series mostly up to 57.5 µM
Outline: as §3

CASKI = test: as above; conditions: Gynecologic cancer cell panel viability, ATPlite luminescence, 48 h; series mostly up to 57.5 µM
Outline: as §3

Es-2 = test: as above; conditions: Gynecologic cancer cell panel viability, ATPlite luminescence, 48 h; series mostly up to 57.5 µM
Outline: as §3

HeLa = test: as above; conditions: Gynecologic cancer cell panel viability, ATPlite luminescence, 48 h; series mostly up to 57.5 µM
Outline: as §3

HACAT [3] = test: qHTS assay to identify novel small-molecules to repurpose for Merkel cell carcinoma treatment (AID 1296009); conditions: MCC and control cell lines, CellTiter-Glo viability, 72 h; at 44.8 µM (top of the series) unless noted; further: nearly all actives have a fitted effect of over 60% in size; further: potency means the concentration at half of the fitted maximal effect
Outline: as §2

HEK293T = test: as above; conditions: MCC and control cell lines, CellTiter-Glo viability, 72 h; at 44.8 µM (top of the series) unless noted
Outline: as §2

NIH3T3 [4] = test: as above; conditions: MCC and control cell lines, CellTiter-Glo viability, 72 h; at 44.8 µM (top of the series) unless noted
Outline: as §2

Nc1ccc(S(=O)(=O)Nc2nccs2)cc1
inactive: Potency (W2) | max response (CRL-7250) 0.415% and -2.54% | max response (HEK293) 3.95% and -4.18% | max response (HaCat [1]) -0.23% and -23.1% | max response (KB-3-1) -16.1% | outcome (KB-3-1) | max response (NIH3T3 [2]) 0.16% and -3.65% | Potency (MCC-13) | Potency (MCC-26) | Potency (MKL-1) | Potency (MKL-2) | Potency (UISO) | Potency (WaGa) | Potency (C33A) | Potency (CAOV3) | Potency (CASKI) | Potency (Es-2) | Potency (HeLa)

CS(=O)(=O)c1ccc([C@@H](O)[C@@H](CF)NC(=O)C(Cl)Cl)cc1
active: Potency (HEK293) 2.99 µM
inactive: max response (CRL-7250) -8.92% | outcome (CRL-7250) | max response (HaCat [1]) 3.4% | outcome (HaCat [1]) | max response (KB-3-1) -19.8% | max response (NIH3T3 [2]) -3.77% and 0.419% | outcome (HACAT [3]) | Potency (MCC-13) | Potency (MCC-26) | Potency (MKL-1) | Potency (MKL-2) | Potency (UISO) | Potency (WaGa) | Potency (C33A) | Potency (CAOV3) | Potency (CASKI) | Potency (Es-2) | Potency (HeLa)

CC(C(O)c1ccc(O)cc1)N1CCC(Cc2ccccc2)CC1 (stereo unspecified)
active: Potency (W2) 4.26 µM
inactive: max response (CRL-7250) -1.07% | outcome (CRL-7250) | max response (HaCat [1]) -22.6% | outcome (HaCat [1]) | max response (KB-3-1) -5.14% | outcome (KB-3-1) | max response (NIH3T3 [2]) -2.06% and 3.27% | outcome (HACAT [3]) inactive [at 17.4 µM] | Potency (MCC-13) | Potency (MKL-1) | Potency (MKL-2) | Potency (UISO) | Potency (WaGa) | Potency (C33A) | Potency (CAOV3) | Potency (CASKI) | Potency (Es-2) | Potency (HeLa)

C[C@@H]1C[C@H]2[C@@H]3C[C@H](F)C4=CC(=O)C=C[C@]4(C)[C@@]3(F)[C@@H](O)C[C@]2(C)[C@@]1(O)C(=O)CO
inactive: max response (CRL-7250) -4.29% | outcome (CRL-7250) | max response (HEK293) -7.17% | outcome (HEK293) | max response (HaCat [1]) -8.88% and 2.84% | max response (KB-3-1) 18.2% | outcome (KB-3-1) | max response (NIH3T3 [2]) -2.74% and -3.01% | outcome (HEK293T) | Potency (MCC-13) | Potency (MCC-26) | Potency (MKL-1) | Potency (MKL-2) | Potency (UISO) | Potency (WaGa) | Potency (C33A) | Potency (CASKI) | Potency (Es-2) | Potency (HeLa)

CC(C)(C)C(=O)C(Oc1ccc(Cl)cc1)n1ccnc1 (stereo unspecified)
active: Potency (W2) 6.01 µM | Potency (UISO) 11.9 µM
inactive: max response (CRL-7250) -7.22% | outcome (CRL-7250) | outcome (HEK293) | max response (HaCat [1]) -9.75% | outcome (HaCat [1]) | max response (KB-3-1) -11% and -12.3% | max response (NIH3T3 [2]) -7.83% | outcome (NIH3T3 [2]) | outcome (HACAT [3]) | outcome (HEK293T) | Potency (MCC-13) | Potency (MCC-26) | Potency (MKL-1) | Potency (MKL-2) | outcome (NIH3T3 [4]) | Potency (WaGa) | Potency (C33A) | Potency (CAOV3) | Potency (CASKI) | Potency (Es-2) | Potency (HeLa)

CCN(CC)C(=O)Nc1ccc(OCC(O)CNC(C)(C)C)c(C(C)=O)c1 (stereo unspecified)
inactive: max response (CRL-7250) -2.26% and 4.22% | max response (HEK293) -6.49% | outcome (HEK293) | outcome (HaCat [1]) | max response (KB-3-1) 3.46% and 6.71% | max response (NIH3T3 [2]) -5.4% and -0.794% | outcome (HACAT [3]) | outcome (HEK293T) | Potency (MCC-13) | Potency (MCC-26) | Potency (MKL-1) | Potency (MKL-2) | Potency (UISO) | Potency (WaGa) | Potency (C33A) | Potency (CAOV3) | Potency (CASKI) | Potency (Es-2) | Potency (HeLa)

CCCCN1CCCC[C@H]1C(=O)Nc1c(C)cccc1C
inactive: max response (CRL-7250) 2.72% and -2.26% | max response (HEK293) -17.3% and -9.85% | max response (HaCat [1]) -56.1% | max response (KB-3-1) 2.43% | outcome (KB-3-1) | max response (NIH3T3 [2]) -0.105% and -0.406% | Potency (MCC-13) | Potency (MKL-1) | Potency (MKL-2) | Potency (UISO) | Potency (WaGa) | Potency (C33A) | Potency (CAOV3) | Potency (CASKI) | Potency (Es-2) | Potency (HeLa)
active: Potency (W2) 6.75 µM

CCOC(=O)[C@H](CCc1ccccc1)N[C@@H](C)C(=O)N1C(=O)N(C)C[C@H]1C(=O)O
inactive: Potency (W2) | max response (CRL-7250) 1.6% | outcome (CRL-7250) | max response (HEK293) -1.24% | outcome (HEK293) | max response (HaCat [1]) 0.859% | outcome (HaCat [1]) | max response (KB-3-1) 5.5% and 4.49% | max response (NIH3T3 [2]) 4.99% | outcome (NIH3T3 [2]) | outcome (HACAT [3]) | outcome (HEK293T) | Potency (MCC-13) | Potency (MCC-26) | Potency (MKL-1) | Potency (MKL-2) | outcome (NIH3T3 [4]) | Potency (UISO) | Potency (WaGa) | Potency (C33A) | Potency (CAOV3) | Potency (CASKI) | Potency (Es-2) | Potency (HeLa)

CCN(CC)CCNC(=O)c1cc(Cl)c(N)cc1OC
inactive: Potency (W2) | max response (CRL-7250) 0.565% | max response (HEK293) -1.38% | outcome (HEK293) | max response (HaCat [1]) 1.24% | outcome (HaCat [1]) | max response (KB-3-1) 7.45% | outcome (KB-3-1) | max response (NIH3T3 [2]) -2.52% | outcome (NIH3T3 [2]) | outcome (HACAT [3]) | outcome (HEK293T) | Potency (MCC-13) | Potency (MCC-26) | Potency (MKL-1) | Potency (MKL-2) | outcome (NIH3T3 [4]) | Potency (UISO) | Potency (WaGa) | Potency (C33A) | Potency (CASKI) | Potency (Es-2) | Potency (HeLa)

From PubChem BioAssay (NCATS)
